From PubChem BioAssay AID1159580 (chemical genetic matrix, 2015)
Screen size: about 5,500 compounds; about 2,000 (36%) were called active. Roughly 18% stayed inconclusive and do not appear here. Rule as the data show it: active = normalized growth mostly below about 0.91 (no sharp cut-off); inconclusive = no clear call, values can overlap the other calls; inactive = mostly above about 0.92. The list shows a part of the results.

Assay: chemical genetic growth profiling, strain panel (AID 1159580);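 also: tested at 20 µM; growth read once vehicle control cultures reached saturation at 30 °C; 1 = growth at the plate median or of vehicle wells; lower values mean less growth of the strain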
Conditions: S. cerevisiae deletion strains, growth OD
[1] = locus YAR019C, strain CDC15, hits give low values
[2] = locus YBL105C, strain PKC1, hits give low values
[3] = locus YBR135W, strain CKS1, hits give low values
[4] = locus YBR136W, strain MEC1, hits give low values
[5] = locus YBR160W, strain CDC28, hits give low values
[6] = locus YDL017W, strain CDC7, hits give low values
[7] = locus YDL028C, strain MPS1, hits give low values
[8] = locus YDL101C, strain DUN1, hits give low values
[9] = locus YDL108W, strain KIN28, hits give low values
[10] = locus YDL132W, strain cdc53, hits give low values
[11] = locus YDL214C, strain PRR2, hits give low values
[12] = locus YDR052C, strain DBF4, hits give low values
[13] = locus YDR054C, strain cdc34, hits give low values
[14] = locus YDR226W, strain ADK1, hits give low values
[15] = locus YDR477W, strain SNF1, hits give low values
[16] = locus YER123W, strain YCK3, hits give low values
[17] = locus YER133W, strain GLC7, hits give low values
[18] = locus YFL009W, strain cdc4, hits give low values
[19] = locus YFL029C, strain CAK1, hits give low values
[20] = locus YFR003C, strain YPI1, hits give low values
[21] = locus YFR019W, strain FAB1, hits give low values
[22] = locus YFR028C, strain CDC14, hits give low values
[23] = locus YGR040W, strain KSS1, hits give low values
[24] = locus YGR052W, strain FMP48, hits give low values
[25] = locus YGR092W, strain DBF2, hits give low values
[26] = locus YHR030C, strain SLT2, hits give low values
[27] = locus YHR079C, strain IRE1, hits give low values
[28] = locus YHR082C, strain KSP1, hits give low values
[29] = locus YHR205W, strain SCH9, hits give low values
[30] = locus YIL147C, strain SLN1, hits give low values
[31] = locus YJL095W, strain BCK1, hits give low values
[32] = locus YJL128C, strain PBS2, hits give low values
[33] = locus YJL157C, strain FAR1, hits give low values
[34] = locus YJR016C, strain ILV3, hits give low values
[35] = locus YJR066W, strain TOR1 (second series), hits give low values
[36] = locus YJR066W, strain TOR1, hits give low values
[37] = locus YKL048C, strain ELM1, hits give low values
[38] = locus YKL067W, strain YNK1, hits give low values
[39] = locus YKL101W, strain HSL1, hits give low values
[40] = locus YKL193C, strain SDS22, hits give low values
[41] = locus YKL203C, strain TOR2, hits give low values
[42] = locus YLR113W, strain HOG1, hits give low values
[43] = locus YLR133W, strain CKI1, hits give low values
[44] = locus YLR403W, strain SFP1, hits give low values
[45] = locus YML070W, strain DAK1, hits give low values
[46] = locus YMR001C, strain CDC5, hits give low values
[47] = locus YMR205C, strain PFK2 (second series), hits give low values
[48] = locus YMR277W, strain FCP1, hits give low values
[49] = locus YNL006W, strain LST8, hits give low values
[50] = locus YNL020C, strain ARK1, hits give low values
[51] = locus YNL161W, strain CBK1, hits give low values
[52] = locus YNL183C, strain NPR1, hits give low values
[53] = locus YNL207W, strain RIO2, hits give low values
[54] = locus YNL222W, strain SSU72, hits give low values
[55] = locus YNL307C, strain MCK1 (second series), hits give low values
[56] = locus YOL078W, strain AVO1, hits give low values
[57] = locus YOL136C, strain PFK27, hits give low values
[58] = locus YOR061W, strain CKA2, hits give low values
[59] = locus YOR119C, strain RIO1, hits give low values
[60] = locus YOR231W, strain MKK1, hits give low values
[61] = locus YOR329C, strain SCD5, hits give low values
[62] = locus YPL031C, strain PHO85, hits give low values
[63] = locus YPL153C, strain RAD53, hits give low values
[64] = locus YPL204W, strain HRR25, hits give low values
[65] = locus YPL209C, strain IPL1, hits give low values
[66] = locus YPL256C, strain CLN2, hits give low values
[67] = locus YPR025C, strain CCL1, hits give low values
[68] = locus YPR106W, strain ISR1, hits give low values
[69] = locus YPR111W, strain DBF20, hits give low values
[70] = strain NNK1, hits give low values
[71] = strain TSCII, hits give low values

Measured: normalized growth

O=C(NNc1ccccc1F)c1ccno1
inactive: [1] 0.981 | [2] 0.97 | [3] 0.976 | [4] 0.98 | [5] 0.977 | [6] 0.987 | [7] 0.981 | [8] 0.979 | [9] 0.983 | [10] 0.973 | [11] 0.942 | [12] 0.979 | [13] 0.975 | [14] 0.983 | [15] 0.948 | [16] 0.869 | [17] 0.957 | [18] 0.986 | [19] 0.979 | [20] 0.982 | [21] 0.92 | [22] 0.982 | [23] 0.915 | [24] 1.01 | [25] 0.904 | [26] 0.959 | [27] 0.952 | [28] 0.998 | [29] 0.934 | [30] 0.983 | [31] 0.937 | [32] 0.972 | [33] 0.929 | [34] 0.979 | [35] 0.886 | [36] 1.01 | [37] 0.937 | [38] 0.943 | [39] 0.905 | [40] 0.978 | [41] 1.01 | [42] 0.863 | [43] 0.93 | [44] 0.934 | [45] 0.906 | [46] 0.979 | [47] 0.95 | [48] 0.986 | [49] 0.993 | [50] 0.929 | [51] 0.979 | [52] 0.937 | [53] 0.984 | [54] 0.976 | [55] 0.924 | [56] 0.98 | [57] 0.909 | [58] 0.884 | [59] 0.996 | [60] 0.888 | [61] 0.985 | [62] 0.964 | [63] 0.909 | [64] 0.937 | [65] 0.976 | [66] 0.914 | [67] 0.978 | [68] 0.968 | [69] 0.961 | [70] 0.983 | [71] 0.977

Cc1nnsc1C(=O)NNc1c(Cl)cccc1Cl
active: [42] 0.844
inactive: [1] 0.975 | [2] 0.974 | [3] 0.976 | [4] 0.977 | [5] 0.973 | [6] 0.979 | [7] 0.978 | [8] 0.993 | [9] 0.981 | [10] 0.982 | [11] 0.951 | [12] 0.985 | [13] 0.982 | [14] 0.986 | [15] 0.959 | [16] 0.933 | [17] 0.97 | [18] 0.98 | [19] 0.972 | [20] 0.98 | [21] 0.958 | [22] 0.981 | [23] 0.926 | [24] 1.02 | [25] 0.952 | [26] 1.02 | [27] 0.982 | [28] 1.02 | [29] 0.942 | [30] 0.981 | [31] 0.992 | [32] 0.926 | [33] 0.939 | [34] 0.984 | [35] 0.926 | [36] 1.05 | [37] 0.958 | [38] 0.948 | [39] 0.905 | [40] 0.98 | [41] 1.02 | [43] 0.939 | [44] 0.935 | [45] 0.927 | [46] 0.978 | [47] 0.941 | [48] 0.98 | [49] 0.993 | [50] 0.946 | [51] 0.979 | [52] 0.983 | [53] 0.988 | [54] 0.973 | [55] 0.948 | [56] 0.978 | [57] 0.927 | [58] 0.927 | [59] 1.01 | [60] 0.925 | [61] 0.977 | [62] 0.971 | [63] 0.949 | [64] 0.952 | [65] 0.973 | [66] 0.921 | [67] 0.975 | [68] 0.965 | [69] 0.976 | [70] 0.978 | [71] 0.977

Cc1nnsc1C(=O)Nc1cc(C(F)(F)F)cc(C(F)(F)F)c1
inactive: [1] 0.956 | [2] 0.957 | [3] 0.953 | [4] 0.958 | [5] 0.962 | [6] 0.958 | [7] 0.959 | [8] 0.964 | [9] 0.958 | [10] 0.95 | [11] 0.987 | [12] 0.966 | [13] 0.951 | [14] 0.955 | [15] 0.995 | [16] 1 | [17] 1.01 | [18] 0.948 | [19] 0.958 | [20] 0.955 | [21] 0.987 | [22] 0.964 | [23] 1 | [24] 1.02 | [25] 0.974 | [26] 1 | [27] 0.908 | [28] 1.07 | [29] 0.846 | [30] 0.957 | [31] 0.946 | [32] 0.957 | [33] 1.01 | [34] 0.956 | [35] 0.976 | [36] 1.1 | [37] 0.993 | [38] 0.977 | [39] 0.961 | [40] 0.947 | [41] 1.06 | [42] 0.961 | [43] 0.991 | [44] 0.941 | [45] 0.997 | [46] 0.962 | [47] 0.984 | [48] 0.951 | [49] 0.964 | [50] 0.985 | [51] 0.957 | [52] 1.05 | [53] 0.954 | [54] 0.961 | [55] 0.992 | [56] 0.951 | [57] 0.985 | [58] 0.996 | [59] 1.05 | [60] 1.03 | [61] 0.966 | [62] 1 | [63] 0.989 | [64] 0.99 | [65] 0.961 | [66] 0.864 | [67] 0.967 | [68] 0.948 | [69] 0.943 | [70] 0.925 | [71] 0.954

Cc1cc(C(=O)NNc2ccc(F)cc2F)no1
inactive: [1] 0.972 | [2] 0.967 | [3] 0.971 | [4] 0.969 | [5] 0.964 | [6] 0.972 | [7] 0.977 | [8] 0.959 | [9] 0.973 | [10] 0.984 | [11] 0.938 | [12] 0.963 | [13] 0.952 | [14] 0.963 | [15] 0.95 | [16] 0.822 | [17] 0.957 | [18] 0.974 | [19] 0.956 | [20] 0.974 | [21] 0.899 | [22] 0.961 | [23] 0.93 | [24] 0.995 | [25] 0.861 | [26] 0.923 | [27] 0.948 | [28] 1.01 | [29] 0.962 | [30] 0.971 | [31] 0.955 | [32] 0.965 | [33] 0.931 | [34] 0.974 | [35] 0.879 | [36] 0.998 | [37] 0.95 | [38] 0.953 | [39] 0.955 | [40] 0.976 | [41] 1.01 | [42] 0.932 | [43] 0.93 | [44] 0.934 | [45] 0.912 | [46] 0.969 | [47] 0.972 | [48] 0.975 | [49] 0.988 | [50] 0.953 | [51] 0.963 | [52] 0.979 | [53] 0.962 | [54] 0.959 | [55] 0.908 | [56] 0.967 | [57] 0.937 | [58] 0.822 | [59] 1.01 | [60] 0.921 | [61] 0.967 | [62] 0.939 | [63] 0.923 | [64] 0.925 | [65] 0.96 | [66] 0.934 | [67] 0.968 | [68] 0.962 | [69] 0.963 | [70] 0.979 | [71] 0.964
